DT40 TDP1 CPT: growth inhibition of DT40 Tdp1-/-;hTDP1 cells with camptothecin (screen for TDP1 inhibitors) | chicken DT40 Tdp1-/-;hTDP1 cells + 20 nM CPT, ATP luminescence, 48 h | hit rate 12% among 420,000 | AID 686979 | Potency, µM (highest dose often 46.2 µM), inactives show at the highest dose activity change, negative = growth inhibition, usual class: inhibitors; also: potency is read from the fitted curve at half-maximal effect; nearly all actives have a fitted effect of over 55% in size
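Chicken DT40 Tdp1-/- cells stably complemented with human TDP1 were seeded at 400 cells/well in medium containing 20 nM camptothecin, exposed to pin-transferred compounds, and grown at 37 °C for at least 48 hr. Viability was read as ATP luminescence.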
DT40 TDP1 no CPT: qHTS for Inhibitors of human tyrosyl-DNA phosphodiesterase 1 (TDP1): qHTS in cells in absence of CPT. DT40 Tdp1-/- hTDP1 cells, no CPT, ATP luminescence, 48 h. Potency, µM (top dose mostly 46.2 µM), inactives show top-dose activity change, negative = growth inhibition, most hits filed as inhibitors. hit rate 15% among 420,000; also: potency is read from the fitted curve at half-maximal effect; nearly all actives have a fitted effect of over 55% in size
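Growth of hTDP1-complemented DT40 Tdp1-knockout cells is measured by ATP luminescence after at least 48 hr compound exposure at 37 °C, with DMSO substituting for the 20 nM CPT used in the parallel screen.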
IL-1B inflam inh: blocks inflammasome-driven IL-1 beta release. hit rate 4.7% among 360,000. THP-1 LPS/ATP IL-1B secretion, AlphaLISA, 16 h; active compounds read low. activity change, % at 57.5 µM; in the data active = activity change below about -50%; inconclusive = mostly about -30% to -49%
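Secreted IL-1B measured by AlphaLISA bead assay after 16 h compound exposure of THP-1 cells; compounds (final up to 57.5 uM) added 1 h before LPS (250 ng/mL) and ATP (1.25 mM) stimulation; lower signal means less secretion.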
HT1080 IDH1KD tx: HT-1080 IDH1 knockdown cell toxicity (counter line) | HT-1080 IDH1 knockdown viability, ATP luminescence, 48 h | hit rate 2% among 360,000 | Potency, µM (highest dose often 46.1 µM), inactives show at the top dose activity, negative = toxicity, most hits filed as cytotoxic | AID 686971;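 also: potency is read from the fitted curve at half-maximal effect; 0% = DMSO wells and -100% = cell-free medium wells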
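CellTiter-Glo luminescence after 48 h compound exposure at 37 degrees C of IDH1-knockdown HT-1080 cells in 5% FBS RPMI. %Activity scaled between DMSO wells and cell-free media wells, with curves fitted and assigned curve classes.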
HT1080NT lethal: kills 2HG-producing HT-1080-NT fibrosarcoma cells; HT-1080-NT fibrosarcoma viability, CellTiter-Glo ATP luminescence, 48 h; hit rate 1.6% among 360,000; Potency, µM (top dose mostly 46.1 µM), for the others: top-dose activity, negative = less viability, usual class: cytotoxic;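 also: NT is the 2HG producing partner of a matched IDH1 knockdown line; potency is read from the fitted curve at half-maximal effect; 0% = DMSO-treated cells and -100% = media-only wells without cells; nearly all actives have a fitted effect of over 55% in size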
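Compounds were tested in concentration-response format on HT-1080-NT cells for 48 hours at 37 degrees C. Cell viability came from CellTiter-Glo luminescence; curves were classified by r2, response magnitude and activity.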
* hit, by the source's call; i = inactive; ? = inconclusive; . = no result given; ! = a repeat was not active. Only some compounds are listed: those with a hit (about 19% of all), similar ones and a draw of the others. Unless noted, calls follow the shape of the dose curve; as a rule, active = well fitted curve in the direction sought with a large enough effect; inconclusive = small, poorly fitted or top-dose-only effect, or another doubt; inactive = no such curve, though single readings can be large; an effect the other way counts as inactive or inconclusive. Unless noted, % is scaled to controls: 0 for no effect and ±100 for the full control effect.

SMILES	DT40 TDP1 CPT	DT40 TDP1 no CPT	IL-1B inflam inh	HT1080 IDH1KD tx	HT1080NT lethal
COc1cc(NS(=O)(=O)c2ccc(NC(=O)/C(=C\c3ccccc3OC)NC(=O)c3ccccc3)cc2)nc(OC)n1	0%	0%	25	0%	1%
COc1ccc(S(=O)(=O)N(Cc2nc(-c3ccc(C)cc3)no2)C2CCCCC2)cc1	8.2µM*	7.3µM*	.	.	.
Oc1c(CN2CCOCC2)cc(CN2CCOCC2)c(O)c1O	18µM*	?	14	-2%	4%
CC(=O)c1ccc(S(=O)(=O)NC2CC(=O)N(c3ccc(Cl)cc3)C2)cc1 (stereo unspecified)	?	13µM*	7	0%	-7%
CCC(C)[C@H](NS(=O)(=O)c1ccc(C)cc1)C(=O)N1CCC(C(=O)N2CCC(C(N)=O)CC2)CC1 (stereo partly specified)	1%	5%	-7	-3%	-2%
COC(=O)CCN(c1ccccc1)S(=O)(=O)c1cc(-c2cc(C)no2)ccc1C	-23%	?	30	-17%	-12%
NC(=O)CSc1nc2ccccc2c(=O)n1CCc1ccccc1	-15%	?	17	3%	9%
CCCOc1ccc(F)cc1-c1cc(C(=O)NCCOC)[nH]n1	-20%	-26%	-1	25%	?
COc1ccc(NC(=O)c2cc(-c3cc(Cl)ccc3C)n[nH]2)cc1OC	?	?	-52*	-25%	-20%
CC(C)c1onc(C(=O)NCc2ccccc2)c1[N+](=O)[O-]	16µM*	21µM*	-9	-18%	-8%
CN1CCCC(OC(=O)c2ccc(Cl)cc2)C1 (stereo unspecified)	3%	?	-6	-5%	-4%
CCn1c(Sc2ccc(N)cc2Cl)nc2ccccc21	-12%	-25%	-7	8%	?
Cc1ccc(S(=O)(=O)NN=C(c2ccccc2)c2cccs2)cc1	-19%	12µM*	-12	-13%	-16%
O=C(NCCCN1CCN(c2ccccc2)CC1)c1cc2c(s1)-c1ccccc1OC2	?	23µM*	.	.	.
O=C(Nc1ccccc1Sc1ccccc1)c1cnn2c1NC(=C1CC1)C=C2C(F)F	16µM*	?	.	.	.
c1ccc(CCc2nnc3n2CCN(Cc2ccc4ccccc4n2)CC3)cc1	?	-30%	.	.	.
C=CCc1c(C)nc2c(OC)cccc2c1Cl	?	?	16	-2%	-6%
CCO[C@H]1OC(C(=O)NCc2nc3ccccc3[nH]2)=C[C@@H](C2CCCCC2)[C@@H]1CCCO	13µM*	15µM*	?	-9%	-14%
COCCCNC(=O)c1cc(Cc2ccccc2)sc1N	?	?	24	7%	-1%
S=c1sc2c(N3CCN(Cc4ccccc4)CC3)ncnc2n1-c1ccccc1	16µM*	23µM*	0	10%	12%
CC(C)(C)NCCOCCOc1ccc(Cl)cc1C(C)(C)C	?	?	-6	-21%	-9%
CCOc1ccc2[nH]c3c(NCC(C)C)ncnc3c2c1	?	26µM*	?	-17%	-14%
CCN(C(=O)COC(=O)C1=COCCO1)c1ccccc1	6%	6.5µM*	-21	-1%	3%
COC(=O)CSc1nnc(-c2ccccn2)n1N	2%	8%	-16	5%	3%
CCCCc1cc2c(=O)c(C(=O)OC)c[nH]c2cc1OCc1ccccc1	-7%	1%	.	.	.
SMILES	DT40 TDP1 CPT	DT40 TDP1 no CPT	IL-1B inflam inh	HT1080 IDH1KD tx	HT1080NT lethal
COc1cc(Cl)ccc1NC(=S)N(CCCN1CCOCC1)Cc1cn(C)c2ccccc12	16µM*	21µM*	?	?	?
CCOC(=O)c1ccc(NC(=O)Nc2ccon2)cc1	0.0073µM*	0.018µM*	82	0.92µM*	0.58µM*
O=C(NCc1ccc(F)cc1)C1CCN(S(=O)(=O)c2ccc(N3CCCC3=O)cc2)CC1	?	16µM*	9	3%	7%
CC(C)(C)c1ccc(OCc2ccc(C(=O)N/N=C/c3ccc(O)c(O)c3)cc2)cc1	1.3µM*	1.5µM*	124	?	26µM*
Cc1cc(C)cc(NC(=O)Cn2c(=O)n(-c3ccc(C)c(C)c3)c(=O)c3oc4ccccc4c32)c1	8%	4%	.	.	.
O=c1cc(N2CCN(c3ccc(F)cc3)CC2)[nH]c(=O)n1Cc1ccc(F)cc1	9.2µM*	8.2µM*	12	-19%	-5%
N=c1c2c(ncn1CCCO)Oc1c(ccc3ccccc13)C2c1ccccc1 (stereo unspecified)	?	?	-28	-30%	?
O=C(Nc1ncccc1O)c1ccc2c(c1)OCO2	?	16µM*	27	-20%	-33%
CCC(CO)Oc1cc(NCc2ccccc2C(F)(F)F)c2ncn(C(C)C)c2c1 (stereo unspecified)	23µM*	16µM*	82	-4%	-18%
Cc1ccc(Cl)cc1NC(=O)Nc1cccs1	-25%	21µM*	-4	-16%	-14%
COc1cccc(CN2CCC2(C)C(=O)Nc2ccc3c(c2)CCN3C(C)=O)c1F (stereo unspecified)	?	?	?	-20%	-21%
Cc1cc(OCc2cc(C(=O)N(C)CCc3cnn(C)c3)no2)cc(C)c1Cl	13µM*	21µM*	-59*	-23%	-13%
O=C(C1CCCN1S(=O)(=O)c1ccc(Cl)cc1)N1CCCCC1 (stereo unspecified)	-3%	-9%	-7	?	8%
CC1=C(C(=O)N2CCCCCC2)CC(CC(=O)NCCc2ccccn2)C(=O)N1Cc1ccc(C(C)(C)C)cc1 (stereo unspecified)	18µM*	16µM*	?	?	-1%
CCOC(=O)c1c(C)[nH]c(C)c1C(=O)COC(=O)c1ccc(Cl)c(S(N)(=O)=O)c1	-112%	?	-5	0%	-1%
CCOC(=O)c1c(-c2cccs2)csc1NC(=O)CC(C)C	18µM*	21µM*	-3	-7%	5%
CCOC(=O)c1sc(NC(=O)CCN2CCN(C)CC2)c(C(=O)OCC)c1C	?	?	-11	?	21µM*
